From PubChem BioAssay (NCATS) come the findings set out here.

Each structure is given as a SMILES string. Where “and” joins values, the source holds several entries; their conditions need not be identical. Equal entries are not always repeated. Calls of active or inactive are those of the source. Calls come from the whole dose curve.

This test in a line: qHTS drug screen for cell cycle checkpoint inhibitors in PARPi-resistant BRCA-mutant ovarian cancer cell lines. (AID 1963452). The conditions noted are these: PEO1/OlaR viability, CellTiter-Glo luminescence, 96 h; for Z-AUC: stronger effect = lower value. In short, it runs like this:
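PEO1, PEO4 and PEO1/OlaR ovarian cancer cells, 600 per well, exposed 96 h at 37C to a dilution series. Viability read by CellTiter-Glo luminescence, normalized to DMSO and empty wells; activity summarized as Z-AUC.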
(In general: qHTS replaces the single test concentration by a dilution series.)

The mark [1] stands for this setting: measured here: PEO1 parental Z-AUC.
Potency is the fitted concentration of half-maximal effect.

With `COc1ccc(-n2c(SCCCN3C(=O)c4cccc5cccc(c45)C3=O)nnc2-c2ccncc2)cc1`, the Z-AUC is 0.836 (inactive). Further, the Z-AUC under setting [1] was found to be 0.296. The Z-AUC (measured here: PEO4 Z-AUC) is 0.916.

Take `O=c1[nH]c([C@@H]2CCCN2)nc2c1oc1ccc(Cl)cc12`: the Z-AUC was 0.967 (inactive). The Z-AUC under setting [1] came out at 1.19. Moreover, the Z-AUC (measured here: PEO4 Z-AUC) turned out to be 1.1.

In the case of `CC(C)(C)Sc1c(CC(C)(C)C(=O)O)n(Cc2ccc(Cl)cc2)c2ccc(OCc3ccc4ccccc4n3)cc12`, the Z-AUC is 1.37 (inactive). Further, the Z-AUC under setting [1] was 0.865. Further, the Z-AUC (measured here: PEO4 Z-AUC) came out at 0.962.

Regarding `COc1ccc2nc3n[nH]c(C)c3c(NCCOCCO)c2c1`, the Z-AUC is -0.331 (inactive). The Z-AUC under setting [1] amounted to 0.387. Also, the Z-AUC (measured here: PEO4 Z-AUC) turned out to be 0.00576.

Take `CCCC(CCC)C(=O)Nc1ccn([C@@H]2O[C@H](CO)[C@@H](O)C2(F)F)c(=O)n1`: the Z-AUC is -1.13 (inactive). Further, under setting [1], the Z-AUC is -1.5. For the same compound, the Z-AUC (measured here: PEO4 Z-AUC) was -0.847.

Regarding `COC(C)(C)CCn1nc(Nc2c(C)cccc2C)c2cnc(Nc3ccc(OCCN4CCCC4)c(F)c3)nc21`, the Z-AUC is -0.962 (inactive). In addition, the Z-AUC under setting [1] is -0.494. Moreover, under “measured here: PEO4 Z-AUC”, the Z-AUC came to 0.564.

For `Cc1sc2c(c1C)C(c1ccc(Cl)cc1)=N[C@@H](CC(=O)Nc1ccc(OCCOCCOCCOCCNc3cccc4c3C(=O)N(C3CCC(=O)NC3=O)C4=O)cc1)c1nnc(C)n1-2` (some centres not stated), the Z-AUC was -1.58 (inactive). Also, the Z-AUC under setting [1] was -2.13. In addition, the Z-AUC (measured here: PEO4 Z-AUC) was -1.49.

As for `CCN(c1cc(-c2ccc(CN3CCOCC3)cc2)cc(C(=O)NCc2c(C)cc(C)[nH]c2=O)c1C)C1CCOCC1`, the Z-AUC is 0.506 (inactive). Also, the Z-AUC under setting [1] was determined as 0.489. The Z-AUC (measured here: PEO4 Z-AUC) is 0.0284.

With `CCC(CC)C(c1ccc(Nc2nc3ccccc3s2)cc1)n1cncn1` (configuration not stated), the Z-AUC was 0.298 (inactive). For the same compound, under setting [1], the Z-AUC was 0.98. The Z-AUC (measured here: PEO4 Z-AUC) came to 0.959.

As to `Cc1c(NC(=O)c2cc3c(s2)CCCC3)cccc1-c1cn(C)c(=O)c(Nc2ccc(C3C(=O)N(C)CCN3C)cc2)n1` (configuration not stated), the Z-AUC is 1.18 (inactive). Moreover, the Z-AUC under setting [1] was 0.426. The Z-AUC (measured here: PEO4 Z-AUC) is 0.277.

For `C[C@@H]1CN(CC(=O)N2CC(C)(C)c3ncc(Cc4ccc(F)cc4)cc32)[C@@H](CN2CCOC[C@H]2C)CN1`, the Z-AUC is 1.68 (inactive). Also, under setting [1], the Z-AUC is 0.908. Also, the Z-AUC (measured here: PEO4 Z-AUC) came out at 0.0229.

With `FC(F)(F)c1ccc(CNc2ccc(Cc3c[nH]c4ncc(Cl)cc34)cn2)cn1`, the Z-AUC is 1.12 (inactive). Besides, the Z-AUC under setting [1] was 1.06. For the same compound, the Z-AUC (measured here: PEO4 Z-AUC) stood at 1.21.

As to `COCC(=O)NC/C=C/c1ccc2ncnc(Nc3ccc(Oc4ccc(C)nc4)c(C)c3)c2c1`, the Z-AUC is -0.178 (inactive). Also, the Z-AUC under setting [1] was -0.29. Besides, where the note is “measured here: PEO4 Z-AUC”, the Z-AUC was -0.0701.

For `CN[C@H]1CC[C@@H](c2ccc(Cl)c(Cl)c2)c2ccccc21`, the Z-AUC is 0.0758 (inactive). In addition, under setting [1], the Z-AUC was found to be 0.141. In addition, where the note is “measured here: PEO4 Z-AUC”, the Z-AUC was -0.265.

For `CC(/C=C/C(=O)NO)=C\[C@@H](C)C(=O)c1ccc(N(C)C)cc1`, the Z-AUC was -0.778 (inactive). The Z-AUC under setting [1] was -0.861. Moreover, for the setting “measured here: PEO4 Z-AUC”, the Z-AUC was -1.61.

Turning to `COc1cccc(-c2cc(F)ccc2C2Cc3nc(N)nc(C)c3C(=O)N2)n1` (configuration not stated), the Z-AUC is -1.35 (inactive). Also, under setting [1], the Z-AUC is -1.35. Besides, the Z-AUC (measured here: PEO4 Z-AUC) is -0.552.

Regarding `Cc1cn(CCN2CCN(c3ccccc3-c3cc(C#N)cc(C(=O)NCCCN4CCCC4)c3)CC2)c2ccccc12`, the Z-AUC was -0.259 (inactive). Also, under setting [1], the Z-AUC was -0.4. Also, the Z-AUC (measured here: PEO4 Z-AUC) was -0.379.

As to `CCCOc1ccc(CCc2nc3cc(-c4c(C)noc4C)ccc3n2CCN2CCOCC2)cc1`, the Z-AUC is -0.591 (inactive). Under setting [1], the Z-AUC is -0.719. Besides, where the note is “measured here: PEO4 Z-AUC”, the Z-AUC was -0.728.

Regarding `CN1CCN(c2ccc(-c3cccc(CN4CCOCC4)c3)cc2NC(=O)c2c[nH]c(=O)cc2C(F)(F)F)CC1`, the Z-AUC was 0.777 (inactive). Further, the Z-AUC under setting [1] is 0.269. In addition, the Z-AUC (measured here: PEO4 Z-AUC) turned out to be 0.524.

Turning to `Cc1c[nH]c2ncnc(N3CCC(CN)(C(=O)Nc4cccc(OC(=O)N(C)C)c4)CC3)c12`, the Z-AUC was -0.731 (inactive) and 0.531 (inactive). In addition, the Z-AUC under setting [1] is -0.27 and -0.244. Besides, under “measured here: PEO4 Z-AUC”, the Z-AUC was -0.694 and 1.07.

With `COc1cc(OC)c2c(=O)[nH]c(-c3cc(C)c(OCCO)c(C)c3)nc2c1`, the Z-AUC was 1.34 (inactive). Besides, the Z-AUC under setting [1] was 1.31. Also, the Z-AUC (measured here: PEO4 Z-AUC) was 1.15.

As to `COc1ccc(-c2cnc3c(-c4cccc5ncccc45)cnn3c2)cc1`, the Z-AUC was -0.651 (inactive). Besides, the Z-AUC under setting [1] was -0.725. The Z-AUC (measured here: PEO4 Z-AUC) is -0.465.

For `CC(C)(CNC(=O)c1cccc(-c2noc(C(F)(F)F)n2)c1)c1coc(-c2ccccc2)n1`, the Z-AUC was 0.0442 (inactive). Besides, the Z-AUC under setting [1] was found to be 0.732. For the same compound, for the setting “measured here: PEO4 Z-AUC”, the Z-AUC came out at 0.975.

With `CCCc1cc(C)[nH]c(=O)c1CNC(=O)c1cc(-c2ccnc(N3CCN(C)CC3)c2)cc2c1cnn2C(C)C`, the Z-AUC is -1.33 (inactive). Further, the Z-AUC under setting [1] is -1.11. Moreover, the Z-AUC (measured here: PEO4 Z-AUC) is -1.01.

With `CN1CCN(C2CCN(C(=O)Nc3cc(Oc4ccc(NC(=O)C5(C(=O)Nc6ccc(F)cc6)CC5)c(F)c4)ccn3)CC2)CC1`, the Z-AUC was 0.53 (inactive). Further, the Z-AUC under setting [1] stood at 0.13. Also, the Z-AUC (measured here: PEO4 Z-AUC) is -0.114.

Take `COc1ccccc1C(=O)Nc1cc2c(cc1N1CCCC1)n(C)c(=O)n2C`: the Z-AUC is -1.16 (inactive). Also, the Z-AUC under setting [1] is -0.583. Moreover, under “measured here: PEO4 Z-AUC”, the Z-AUC is -0.727.

Regarding `CC#C[C@@H](CC(=O)O)c1ccc(OCc2cccc(-c3ccc(C(F)(F)F)cc3)c2)cc1`, the Z-AUC is 0.0821 (inactive). In addition, the Z-AUC under setting [1] was 0.579. Where the note is “measured here: PEO4 Z-AUC”, the Z-AUC was found to be 0.882.

Consider `O=C1NC(=O)C(c2cnc3ccccn23)=C1c1cn2c3c(cc(F)cc13)CN(C(=O)N1CCCCC1)CC2`, for which the Potency was 174 nM (active). The Z-AUC under setting [1] is -1.85. For the same compound, the Z-AUC (measured here: PEO4 Z-AUC) was -1.33.

`Fc1ccc2[nH]ccc2c1-c1nc(N2CCOCC2)c2sc(CN3CCN(CC4CC4)CC3)cc2n1`: the Z-AUC was -0.813 (inactive). Also, the Z-AUC under setting [1] was -0.565. For the same compound, the Z-AUC (measured here: PEO4 Z-AUC) was -0.474.
